Screening results: PubChem, several laboratories
This is a sample that favours compounds with a hit; in the whole collection about 3.1% have one here.
MBD2 DNA inh – inhibitors of MBD2 binding to methylated DNA, primary screen, biochemical, TR-FRET, DNA-binding domain, human; inhibition, % at 4.4 µM; AID 686964, 2013; 370,000 tested, 0.31% active; MBD2 binding to methylated oligonucleotide; in the data active means inhibition above about 13%
KLK7 zymogen act – proKLK7 zymogen activators, primary screen, biochemical, fluorescence intensity; purified proKLK7, EDANS-DABCYL substrate fluorescence; 100% is mature enzyme control, 0% vehicle; activation, % at 7 µM; 370,000 tested, 0.9% active; AID 652039, 2013;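 active means activation above the mean of all tested compounds plus 3 SD, computed per campaign excluding outliers beyond control limits, cut at about 13% in these data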
Neddyl block – inhibitors of cullin neddylation, primary screen, biochemical, TR-FRET, uHTS, NAE and Ubc12 | NEDD8-conjugating enzyme Ubc12 (Homo sapiens) + NEDD8-activating enzyme E1 regulatory … | calls only at 25 µM | 360,000 tested, 0.58% active | AID 651699, 2012; in the data active means inhibition above about 36%
UHRF1 binding – UHRF1 methylated DNA binding inhibitors, primary screen, counter-screen for MBD2 inhibitor project, biochemical, TR-FRET, human UHRF1, single concentration | inhibition, % at 4.4 µM | UHRF1 binding to methylated oligo | 370,000 tested, 0.75% active | E3 ubiquitin-protein ligase UHRF1 (Homo sapiens), Q96T88;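 further: UHRF1 SRA domain binding a hemimethylated CpG hairpin DNA probe; 0% = median of test compound wells and 100% = reference inhibitor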
Target sequence (Q96T88 whole entry, looked up, the tested form may be a part): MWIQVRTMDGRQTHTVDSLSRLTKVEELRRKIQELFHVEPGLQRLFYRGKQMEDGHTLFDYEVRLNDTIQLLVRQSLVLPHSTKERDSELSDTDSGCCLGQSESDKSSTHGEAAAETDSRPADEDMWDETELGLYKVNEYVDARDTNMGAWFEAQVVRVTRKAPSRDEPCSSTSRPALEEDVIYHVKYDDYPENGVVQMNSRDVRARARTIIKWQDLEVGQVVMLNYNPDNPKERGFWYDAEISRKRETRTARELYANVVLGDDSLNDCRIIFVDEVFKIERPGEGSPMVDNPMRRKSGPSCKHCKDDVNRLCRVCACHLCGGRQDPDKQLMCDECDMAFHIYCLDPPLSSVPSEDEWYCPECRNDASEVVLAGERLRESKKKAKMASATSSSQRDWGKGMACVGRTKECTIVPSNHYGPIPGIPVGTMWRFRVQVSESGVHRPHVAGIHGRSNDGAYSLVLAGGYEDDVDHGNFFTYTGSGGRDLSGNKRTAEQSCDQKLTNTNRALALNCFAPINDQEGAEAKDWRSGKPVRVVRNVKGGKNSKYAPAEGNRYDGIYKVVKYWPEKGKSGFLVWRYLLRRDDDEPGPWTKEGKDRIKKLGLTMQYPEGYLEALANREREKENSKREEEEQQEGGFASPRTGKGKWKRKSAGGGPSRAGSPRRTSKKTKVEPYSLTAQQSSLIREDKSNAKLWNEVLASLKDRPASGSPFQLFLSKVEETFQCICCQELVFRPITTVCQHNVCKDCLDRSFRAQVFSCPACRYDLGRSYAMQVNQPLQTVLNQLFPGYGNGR
Rin1-Abl PPI inh – inhibitors of Rin1-Abl protein binding, primary screen, biochemical, TR-FRET; Tyrosine-protein kinase ABL1 (Homo sapiens) + Ras and Rab interactor 1 (Homo sapiens), …; inhibition, % at 7.35 µM; 360,000 tested, 0.4% active; AID 588664, 2011; in the data active means inhibition above about 5%, passing the limit was not always enough
LEDGF integ inh – blockers of LEDGF/p75-dependent integrase strand transfer – biochemical, TR-FRET, high throughput, primary screen; inhibition, % at 3.7 µM; TR-FRET IN-LEDGF/p75 DNA integration, Eu/Cy5; 370,000 tested, 0.64% active;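 active means inhibition above the screen-wide mean plus 3 SD, cut at about 13% in these data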;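 further: signal is the Cy5 over europium emission ratio at 671 and 618 nm; 0% = plate median of compound wells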
Neddyl inh conf – blockade of NEDD8 conjugation to cullin – biochemical, TR-FRET, single concentration, confirmation; AID 652217, 2013; 1,800 tested, 13% active; shares compounds with Neddyl block; calls only at 25 µM; TR-FRET cullin neddylation biochemical assay; in the data active means inhibition above about 40%;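 further: neddylation substrate is the cullin 1 ring ligase complex with SKP2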
KLK7 act conf – proKLK7 zymogen activators, confirmation, biochemical, fluorescence intensity, triplicate; 3,200 tested, 68% active; activation, % at 7 µM; purified proKLK7, EDANS-DABCYL substrate fluorescence; scaled: vehicle 0, mature enzyme 100; shares compounds with KLK7 zymogen act; AID 686949, 2013;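 active means activation, as change over the incubation, above the mean of all tested compounds plus 3 SD, cut at about 13% in these data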
EDANS interfere – EDANS-DABCYL substrate optical interference, artefact control for kallikrein-7 zymogen activator project, biochemical, fluorescence intensity, high throughput; shares compounds with KLK7 zymogen act; no enzyme, 4 h; solvent 0%, active enzyme control 100%; activation, % at 7 µM; 3,200 tested, 80% active;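 active means activation above the all-compound mean plus 3 SD, ignoring values outside control-based bounds, cut at about 4.8% in these data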;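 further: value is the 4 h activation minus the activation read at time zero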
EDANS interf – EDANS fluorescence interference in dose response, no enzyme. AID 720493. EDANS-DABCYL peptide fluorescence interference. EC50, µM. shares compounds with KLK7 zymogen act. 250 tested, 20% active;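 active means compounds that raise the fluorescence signal in this interference counterscreen, with EC50 at or below 10 µM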;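 further: intact quenched peptide substrate alone read at 355 nm excitation and 520 nm emission; signal is fluorescence gain from T0 to T4 after four hours at room temperature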
UHRF1 DNA bind – UHRF1 methylated DNA binding inhibitors, counter-screen for MBD2 inhibitor project, biochemical, TR-FRET, human UHRF1; UHRF1 binding to methylated oligonucleotide; shares compounds with MBD2 DNA inh; 1,000 tested, 25% active; inhibition, % at 4.4 µM;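 further: UHRF1 SRA domain binding a labeled hemimethylated CpG hairpin DNA; 0% = vehicle only and 100% = reference inhibitor with vehicle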
MBD2 confirm – inhibitors of MBD2 binding to methylated DNA, confirmation, biochemical, TR-FRET, DNA-binding domain, human | AID 720531, 2013 | inhibition, % at 4.4 µM | TR-FRET MBD2-DBD binding to methylated oligonucleotide | shares compounds with MBD2 DNA inh | 1,000 tested, 26% active; in the data active means inhibition above about 14%
An asterisk follows results filed as active; i = inactive; . = no result given; + = active, no number; ! = not active in a repeat. Unless noted, no stated cut-off is given here; in the data, active means inhibition above about 21%; inactive means the rest.

SMILES	MBD2 DNA inh	KLK7 zymogen act	Neddyl block	UHRF1 binding	Rin1-Abl PPI inh	LEDGF integ inh	KLK7 act conf	EDANS interfere	others
COc1cc(O)c(C(C)=O)c(OC)c1	1	0	i	3	-3	-1	.	.
OC1CCCN(Cc2c3ccccc3cc3ccccc23)C1 (configuration not stated)	5	15*	+	4	-2	-2	-2	-2	Neddyl inh conf=+
COc1ccc(O)c(C(=O)c2cnn(C(=O)c3cccc(N(C)C)c3)c2)c1	-2	51*	+	-3	4	3	168*	157*	Neddyl inh conf=i
O=C(CNS(=O)(=O)c1ccc2ccccc2c1)OCc1nnc(-c2ccccc2)o1	-2	0	i	2	4	2	.	.
CC1CCC2(CC1)NC(=O)N(CC(=O)NCc1ccc(Cl)cc1)C2=O (configuration not stated)	1	-1	i	-2	-1	0	.	.
CCN1CCN(c2cc3c(cc2F)c(=O)c(S(=O)(=O)c2ccccc2)cn3C)CC1	-4	13*	.	-1	-7	1	3	3
Cn1c(/C=C/c2ccccc2)nc2ccccc21	-8	7	.	-7	0	-6	.	.
COc1cccc(/C=N/NC(=O)c2ccc(=O)[nH]n2)c1O	4	0	i	1	-4	-6	.	.
CN1C=CC2=C(C#N)C(N)C(C#N)(C#N)C(c3ccccc3)C2C1 (configuration not stated)	-8	25*	+	-7	-4	-1	33*	35*	Neddyl inh conf=i
CCOCCCn1c(=NC(=O)c2cccnc2)c(C(=O)OCC)cc2c(=O)n3ccccc3nc21	-2	29*	.	-5	-6	-3	3	4.5*!	Neddyl inh conf=+
CC[C@]12c3[nH]c4cc(-c5ccco5)ccc4c3CCN1C(=O)[C@@H](CC(=O)NCCCn1ccnc1)C[C@@H]2C(=O)N1CCN(C(=O)c2ccco2)CC1	4	97*	.	-3	-4	1	131*	130*
Cc1ccc(SCCNC(=O)/C=C/c2ccc(Cl)cc2)cc1	1	0	i	2	4	0	.	.
CC1CC(C)(C)CC2(C1)NC(=O)N(CC(=O)Nc1ccc(N3CCCCC3)cc1)C2=O (configuration not stated)	4	0	i	-2	-1	-1	.	.
CCCN(CC1CC1)C(=O)CNc1nnnn1-c1ccccc1	2	0	.	5	.	2	.	.
O=C(/C=C/c1ccc(F)cc1)Nc1ccc2[nH]c(=O)[nH]c2c1	-4	35*	i	-3	-2	3	101*	93*
c1cc(-c2ccoc2)n2ccnc2c1	-5	-1	i	6	-2	11	.	.
CCc1ccc(-c2cnc3nc[nH]c(=O)c3n2)cc1	2	15*	+	6	-2	0	38*	39*	Neddyl inh conf=+
COc1ccccc1OCCC(=O)OCC(=O)NCc1ccc(F)cc1	-6	0	i	2	0	4	.	.
CC(=O)N1CC2(NC(=O)c3ccccc3N2)c2ccccc21 (configuration not stated)	-5	19*	.	-2	-6	1	17*	18*
C[C@H](NC(=O)c1cc2c(cn1)[nH]c1ccccc12)C(=O)O	42*	18*	+	1	0	-3	9	7.4*	Neddyl inh conf=+;UHRF1 DNA bind=3;MBD2 confirm=3
Cc1ccc(C2NC(=O)c3[nH]nc(-c4ccccc4)c32)cc1 (configuration not stated)	-2	0	.	-2	.	2	.	.
NNC(=O)c1cc(-c2ccc(N)cc2)nc2ccc(Br)cc12	1	-1	i	-2	-5	-4	.	.
C[C@H](O)C(=O)C1=Nc2c(nc(N)[nH]c2=O)NC1	-6	16*	+	-2	-3	2	28*	33*	Neddyl inh conf=i
O=S(=O)(Nc1cccc(-c2ccc3nncn3n2)c1)c1cc(F)ccc1F	-4	0	i	4	-2	-2	.	.
CCN(CC)CCn1c2ccccc2c2cnc(N)c(C#N)c21	16*	18*	.	17	-3	2	7	3	UHRF1 DNA bind=21*;MBD2 confirm=33*
O=C(c1cc(S(=O)(=O)N2CCOCC2)c(Cl)cc1Cl)N1CCN(S(=O)(=O)c2cccc(F)c2)CC1	-2	0	i	-1	2	-8	.	.
N#Cc1c(N)n(CCNC(=O)c2ccccc2)c2nc3ccccc3nc12	-10	42*	.	-8	1	-7	68*	59*
Cc1cc(C)c2c(N)c3ccccc3nc2n1	20*	16*	.	22*	-12	0	70*	77*	UHRF1 DNA bind=21*;MBD2 confirm=25*
O=C(CCC(=O)Nc1ccc(F)cc1)N/N=C/c1ccc(O)cc1	0	-1	i	1	0	-3	.	.
